The list is not random: actives were taken first. Their share in the collection is about 21%.
Pf growth 48h: P. falciparum growth inhibition at 48 hours (one generation); P. falciparum luciferase growth in erythrocytes, 48 h; Potency, µM (doses to about 28.7 µM), without a hit: at the highest dose activity change, negative = inhibition, usual class: inhibitors; 310,000 compounds, 5.9% hits; AID 504832; active = well fitted inhibition curve with a large enough effect; inconclusive = small, poorly fitted or top-dose-only effect, or another doubt; inactive = no such curve, though single readings can be large or run the other way; note: potency is the fitted concentration of half-maximal effect; % is set by controls: 0 for no effect and ±100 for the full control effect
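Firefly luciferase activity from engineered P. falciparum reports growth; inhibitors lower the luminescent signal. Cultures contained 2% hematocrit erythrocytes at 0.1% final parasitemia.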
NS1 inh: blocks influenza NS1 protein function; 270,000 compounds, 0.4% hits; AID 2326; Potency, µM (titrated, usually from 46.1 µM), inactives show top-dose activity, positive = more growth; note: potency is the fitted concentration of half-maximal effect; actives are rising curves; nearly all actives have a fitted effect of over 50% in size
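Growth recovery, yeast-based: influenza A NS1 expressed in S. cerevisiae causes slow growth, and suppressors are detected by OD600. The parent strain without NS1 is used as positive control.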
Cycloheximide cs: counter-screen hit for Shiga toxin inhibitors, cycloheximide; cell reporter, cycloheximide protein synthesis inhibition counterscreen; max response, %; 300,000 compounds, 12% hits; AID 2314; in the data active = max response mostly above about 13%, no sharp cut-off; inactive = mostly below about 14%; note: read at 38.3 µM for the half of the compounds with a filed dose; 0% is about no effect
Pf growth 96h: inhibits malaria parasite growth, 96 h. P. falciparum luciferase reporter growth, 96 h. Potency, µM (highest dose often 28.7 µM), inactives show at the highest dose activity change, negative = inhibition, usual class: inhibitors. 320,000 compounds, 6.9% hits; active = well fitted inhibition curve with a large enough effect; inconclusive = small, poorly fitted or top-dose-only effect, or another doubt; inactive = no such curve, though single readings can be large or run the other way; note: potency is the fitted concentration of half-maximal effect; % is set by controls: 0 for no effect and ±100 for the full control effect
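Cell-based qHTS: luciferase-tagged P. falciparum in erythrocytes (2% hematocrit, 0.05% parasitemia final) incubated with compounds for 96 hours, 37 C, 5% CO2; luciferase detection reagent then added and luminescence measured.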
SARS PLpro yeast: blocks SARS-CoV papain-like protease in a yeast assay; Potency, µM (titrated, usually from 32.9 µM), for inactives: at the highest dose activity, positive = growth rescue, usual class: activators; AID 485353; 330,000 compounds, 0.19% hits; S. cerevisiae expressing SARS-CoV PLpro, growth rescue; note: potency is the fitted concentration of half-maximal effect; 0% is about no effect; nearly all actives have a fitted effect of over 55% in size
Shiga toxin inh: Shiga toxin inhibition | 290,000 compounds, 9.2% hits | inhibition, % at 38.7 µM | Vero cells, Shiga toxin protein synthesis inhibition reporter; in the data active = inhibition mostly above about 28%, no sharp cut-off; inactive = mostly below about 43%; note: 0% is about no effect
The depositor's hits bear a star; i = inactive; u = inconclusive; x = not tested or not shown. Unless noted, calls come from the whole dose curve.

SMILES	Pf growth 48h	NS1 inh	Cycloheximide cs	Pf growth 96h	SARS PLpro yeast	Shiga toxin inh
CCOC(=O)C1=C(CS(=O)(=O)c2ccc(F)cc2)NC(=O)NC1c1cc(OC)c(O)c(OC)c1 (stereo unspecified)	17%	8%	-3	49%	-1%	-14
COc1ccc(-n2c(=O)c(CCC(=O)N(C)Cc3ccccc3C)nc3ccccc32)cc1	10µM*	x	-2	8.3µM*	0%	-4
CN(C)/C=C/C(=O)c1ncc(C(F)(F)F)cc1Cl	i	x	-2	38%	2%	5
Cc1c(C(=O)NN)sc(=S)n1C	34%	17%	-1	-6%	-1%	-11
O=[N+]([O-])c1ccc(S(=O)(=O)N/N=C/c2ccc3c(c2)OCO3)cc1	0%	-11%	31*	-15%	-3%	50*
COc1cc(COCC(O)CN2CCc3ccccc3C2)cc(OC)c1OC (stereo unspecified)	-13%	4%	-6	-19%	0%	-5
CC(C)NC(=O)c1ccc(-c2ccc(Cl)c(C(F)(F)F)c2)o1	x	6%	-4	3.3µM*	-9%	-9
O=C1Nc2ccccc2S/C1=C/c1cccs1	38%	-19%	28*	40%	-1%	62*
COC(=O)C1CCN(C(=O)COC(=O)c2cc(-c3ccccc3)nc3ccc(OC)cc23)CC1	13µM*	x	x	u	-1%	x
Cc1cccc(-c2nsc(SCC(=O)NCc3ccc4c(c3)OCO4)n2)c1	20%	-12%	-2	49%	2%	-11
CC1CCCCN1C(=O)CSc1nnc(-c2ccco2)o1 (stereo unspecified)	123%	0%	37*	5.2µM*	1%	108*
CC(C)Cn1[nH]c2c3c(ccc2c1=O)C(=O)c1ccccc1C3=O	10µM*	2%	27*	u	-10%	61
CCCCN(C)CCNC(=O)C(NC(=O)C1CCC(C)CC1)C(C)C (stereo unspecified)	-7%	x	-4	19%	2%	9
COCCOC(=O)c1c(NC(=O)CN2c3ccccc3CC2C)sc(C(N)=O)c1C (stereo unspecified)	12µM*	6%	6	u	-4%	-9
COc1ccc(C2CC(c3ccccc3Cl)=NN2c2ccc(S(N)(=O)=O)cc2)cc1 (stereo unspecified)	x	x	x	x	3%	x
Cc1[nH]n(-c2ccccc2)c(=O)c1-c1ccccc1	u	1%	-3	-11%	12%	-4
CC1=NNC(=O)C(CC(=O)Nc2ccc(Cl)c(Cl)c2)C1 (stereo unspecified)	27%	0%	-3	27%	2%	-11
NC(=O)c1ccc(NC(=O)CN2CCN(Cc3ccccc3)CC2)cc1	16%	-3%	-2	31%	-3%	-4
COc1ccc(S(=O)(=O)NCC2CCC(C(=O)NCc3cccnc3)CC2)cc1 (stereo unspecified)	5%	x	6	-4%	4%	-4
CCC(C)(C)C1CCc2[nH]nc(C(=O)NN)c2C1 (stereo unspecified)	u	-2%	38*	u	-5%	53*
Cc1[nH]c2ccccc2c1/C=N/NC(=S)NCc1ccccc1	203%	x	13	7%	1%	-11
CC(C)n1c(O)c(N=NC(=O)Cc2csc(N3CCOCC3)n2)c2ccccc21	13µM*	x	-3	u	-2%	19
CCOc1ccc(OCCSc2nc3ccccc3c(=O)[nH]2)cc1	x	-1%	2	47%	-8%	23
Cc1cc(=O)c2cc(C(=O)c3ccccc3)ccc2[nH]1	13µM*	-6%	9.4*	u	-1%	38
O=C(Cn1nnc(-c2cccc(C(F)(F)F)c2)n1)N1CCOCC1	13%	-2%	2	27%	0%	-4
SMILES	Pf growth 48h	NS1 inh	Cycloheximide cs	Pf growth 96h	SARS PLpro yeast	Shiga toxin inh
O=C(Nc1cccc(NC(=O)c2sc3ccccc3c2Cl)c1)c1ccco1	32%	-1%	40*	u	-1%	69*
O=C(ON=C1CCN(S(=O)(=O)c2ccccc2)CC1)c1ccc(F)cc1	-21%	-15%	-1	-16%	-10%	24
C/C(=N\N1CCCCC1)c1c(O)[nH]c(=O)[nH]c1=O	10%	5%	18*	u	u	10
O=C(OCC(=O)C12CC3CC(CC(C3)C1)C2)c1cccnc1Cl	19%	-11%	20*	59%	26%	29
CCCCn1c(N)c(N(CC)C(=O)CCNC(=O)NC23CC4CC(CC(C4)C2)C3)c(=O)[nH]c1=O	-30%	-2%	2	-6%	4%	-1
CCN(CC)c1ccc(C=C2C(=O)OC3(CCCCC3)OC2=O)cc1	25%	x	8	13%	-4%	-5

Screening data: PubChem BioAssay, National Center for Advancing Translational Sciences (NCATS)
